Hit rate of the full screen: of about 5,500 compounds, about 2,000 (36%) were called active. Not shown: some 18% with an inconclusive outcome. Cut-off read from the data, not from the text of the source: active = normalized growth mostly below about 0.91 (no sharp cut-off); inconclusive = no clear call, values can overlap the other calls; inactive = mostly above about 0.92. Some of the results follow.
Assay: chemical genetic growth profiling, strain panel (AID 1159580);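 note: tested at 20 µM; growth read once vehicle control cultures reached saturation at 30 °C; 1 = growth at the plate median or of vehicle wells; lower values mean less growth of the strain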
Conditions: S. cerevisiae deletion strains, growth OD

Measured: normalized growth

CC(=O)OC1CC(OC(C)=O)C2(C)C(CC(OC(C)=O)C3(C)C2CCC2(C)C(c4ccoc4)CC4OC423)C1(C)C (stereo not drawn)
inactive: locus YBR021W, strain FUR4, stronger effect = lower value 0.998 | locus YBR229C, strain ROT2, stronger effect = lower value 1 | locus YCL029C, strain bik1, stronger effect = lower value 1 | locus YDL035C, strain GPR1, stronger effect = lower value 1.01 | locus YDL074C, strain BRE1, stronger effect = lower value 1.02 | locus YDL101C, strain DUN1, stronger effect = lower value 1.03 | locus YDL185W, strain tfp1, stronger effect = lower value 1.01 | locus YDL192W, strain arf1, stronger effect = lower value 1.01 | locus YDR101C, strain arx1, stronger effect = lower value 0.998 | locus YDR162C, strain NBP2, stronger effect = lower value 1.01 | locus YDR318W, strain mcm21, stronger effect = lower value 1 | locus YDR388W, stronger effect = lower value 1.01 | locus YDR502C, strain sam2, stronger effect = lower value 1.02 | locus YER110C, stronger effect = lower value 1.01 | locus YER155C, strain BEM2, stronger effect = lower value 1 | locus YER167W, strain BCK2, stronger effect = lower value 1.01 | locus YGL078C, strain dbp3, stronger effect = lower value 1.02 | locus YGL086W, strain mad1, stronger effect = lower value 0.997 | locus YGL248W, strain PDE1, stronger effect = lower value 1.01 | locus YGR135W, strain pre9, stronger effect = lower value 1.04 | locus YGR229C, strain SMI1, stronger effect = lower value 1.02 | locus YGR252W, strain gcn5, stronger effect = lower value 0.998 | locus YHR079C, strain IRE1 (second series), stronger effect = lower value 1.01 | locus YHR094C, strain hxt1, stronger effect = lower value 1.01 | locus YHR129C, strain ARP1, stronger effect = lower value 1.02 | locus YHR200W, strain rpn10, stronger effect = lower value 1.01 | locus YIL066C, strain RNR3, stronger effect = lower value 1.01 | locus YIL073C, strain SPO22, stronger effect = lower value 1.05 | locus YIL125W, strain kgd1, stronger effect = lower value 1.01 | locus YIR030C, strain dcg1, stronger effect = lower value 1 | locus YJL095W, strain BCK1, stronger effect = lower value 1.04 | locus YJL134W, strain LCB3, stronger effect = lower value 1.01 | locus YJL168C, strain set2, stronger effect = lower value 1.01 | locus YJL187C, strain SWE1 (second series), stronger effect = lower value 1.02 | locus YJR043C, strain POL32, stronger effect = lower value 0.981 | locus YKL009W, strain mrt4, stronger effect = lower value 0.984 | locus YKL068W, stronger effect = lower value 1 | locus YKL085W, strain MDH1 (second series), stronger effect = lower value 1.01 | locus YKL085W, strain MDH1, stronger effect = lower value 1.01 | locus YKR001C, strain vps1, stronger effect = lower value 1 | locus YLR039C, strain RIC1, stronger effect = lower value 1.01 | locus YLR058C, strain SHM2, stronger effect = lower value 1.01 | locus YLR102C, strain apc9, stronger effect = lower value 1.01 | locus YLR262C, strain YPT6, stronger effect = lower value 0.927 | locus YLR268W, strain sec22, stronger effect = lower value 0.994 | locus YLR330W, strain CHS5, stronger effect = lower value 1.02 | locus YLR342W, strain FKS1 (second series), stronger effect = lower value 1 | locus YLR371W, strain rom2, stronger effect = lower value 1.02 | locus YLR418C, strain cdc73, stronger effect = lower value 1.02 | locus YML016C, strain PPZ1, stronger effect = lower value 1.01 | locus YML032C, strain rad52, stronger effect = lower value 1.01 | locus YML124C, strain tub3, stronger effect = lower value 1 | locus YMR078C, strain ctf18, stronger effect = lower value 1.01 | locus YMR223W, strain ubp8, stronger effect = lower value 1.01 | locus YMR263W, strain SAP30, stronger effect = lower value 1.02 | locus YMR307W, strain GAS1, stronger effect = lower value 1.01 | locus YNL067W, strain RPL9B, stronger effect = lower value 1.03 | locus YNL153C, strain GIM3, stronger effect = lower value 1.03 | locus YNL233W, strain BNI4, stronger effect = lower value 0.986 | locus YNL250W, strain rad50, stronger effect = lower value 1.01 | locus YNL271C, strain bni1, stronger effect = lower value 0.998 | locus YNL298W, strain CLA4, stronger effect = lower value 1.02 | locus YNL307C, strain MCK1, stronger effect = lower value 1.02 | locus YNR052C, strain pop2, stronger effect = lower value 1.01 | locus YOL012C, strain htz1 0.881 | locus YOL147C, strain pex11, stronger effect = lower value 0.996 | locus YOR061W, strain CKA2, stronger effect = lower value 1 | locus YOR069W, strain VPS5, stronger effect = lower value 1.01 | locus YOR136W, strain idh2, stronger effect = lower value 1 | locus YOR144C, strain elg1, stronger effect = lower value 0.999 | locus YOR184W, strain ser1, stronger effect = lower value 0.982 | locus YOR316C, strain cot1, stronger effect = lower value 1.01 | locus YPL241C, strain CIN2, stronger effect = lower value 1.01 | locus YPR119W, strain clb2, stronger effect = lower value 1 | locus YPR141C, strain kar3, stronger effect = lower value 1.02 | locus YPR163C, strain tif3, stronger effect = lower value 1.01 | locus YPR167C, strain met16, stronger effect = lower value 1.01 | strain wtn01, stronger effect = lower value 0.997

From PubChem BioAssay AID1159580 (chemical genetic matrix, 2015)
